“And” between values parts separate entries of the source, which are not always exact repeats. Equal entries are not always repeated. The panel holds about 83,000 compounds, 20% with a hit somewhere; the sample as a whole holds those more often.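 Testing used 96-well plates and a 48-hour single-concentration exposure. Example: -40 means 40% of the starting cells died.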 Unmarked numbers belong to inactive results. The source made the active and inactive calls. The calls were made as follows: active = growth percent below 10; inactive = the rest.

Here are results for 11 molecules from PubChem BioAssay (NCI).

For this assay, the system named is MDA-MB-468 breast. Nature of the assay: NCI-60 one-dose screen, 48 h (100 = growth as untreated, 0 = no growth, -100 = all killed). As to conditions: 10 µM unless noted.
Consider `CC(=O)O[C@H]1C[C@H](O[C@H]2[C@@H](O)C[C@H](O[C@H]3[C@@H](O)C[C@H](O[C@H]4CC[C@@]5(C)C(CCC6C5C[C@@H](O)[C@]5(C)[C@@H](C7=CC(=O)OC7)CC[C@]65O)C4)O[C@@H]3C)O[C@@H]2C)O[C@H](C)[C@H]1O[C@@H]1O[C@H](CO)[C@@H](O)[C@H](O)[C@H]1O` (stereo partly specified), for which the growth was -56.2% (active). The result for `CN1CCc2cc3c(cc2C1O)OCO3` (stereo unspecified) reads 99.4% and 108%. The result for `CC[C@H](NC(=O)[C@H]1CCCCN1C)C(=O)N(C)[C@H](C[C@@H](OC(C)=O)c1nc(C(=O)N[C@@H](Cc2ccccc2)C[C@H](C)C(=O)O)cs1)C(C)C` reads 17.6%; that for `CC(C)CCC1(CCCl)C(=O)NC(=O)NC1=O`, 90.1%. In the case of `O=C(O)C1[O][Sb][O]C1C(=O)O` (stereo unspecified) it was 95.7%; in that of `CN1CCN(c2ccc(Cl)cc2)CC1`, 71.1%; in that of `S=P(N1CCCCCC1)(N1CC1)N1CC1`, 105%. Regarding `c1ccc([As]=[As]c2ccccc2)cc1` (stereo unspecified), the growth is -55.7% (active). In the case of `CC(=O)O[C@H]1CCC2C3CCC4=C/C(=N/O)CCC4(C)C3CCC21C` (stereo partly specified) it was 97.7%; in that of `CCCCCCC(=O)NC1=C(N2CC2)C(=O)C(NC(=O)CCCCCC)=C(N2CC2)C1=O`, 23.2%; in that of `Cc1ccc(Nc2nc3c(s2)C2=CC[C@@H]4[C@H](CC[C@]5(C)C(=O)CC[C@@H]45)[C@@]2(C)CC3)cc1`, 32.3%.
